Results on 1 sequence are retold here after PMC7862700, “An all-to-all approach to the identification of sequence-specific readers for epigenetic DNA modifications on cytosine”.

Holding throughout (assay): DAPPL (digital affinity profiling via proximity ligation, sequencing); 10 mM Tris-HCl pH 7.5, 50 mM NaCl, 1 mM DTT, 4% glycerol, room temperature, 30 min; GST-TFs on glutathione beads, 16-mer random dsDNA library, 0.1% formaldehyde crosslink after washing; high values mean tight binding
For one test, the target named is T1, FEV (Homo sapiens, UniProt Q99581 1-238).
T1 sequence: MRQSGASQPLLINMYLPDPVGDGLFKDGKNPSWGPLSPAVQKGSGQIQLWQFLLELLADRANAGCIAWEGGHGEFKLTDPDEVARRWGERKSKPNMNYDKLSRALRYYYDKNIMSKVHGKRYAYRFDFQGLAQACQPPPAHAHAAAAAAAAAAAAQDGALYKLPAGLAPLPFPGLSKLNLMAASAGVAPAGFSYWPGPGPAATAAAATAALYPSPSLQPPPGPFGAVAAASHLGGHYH
Particulars: protein: recombinant; tags: N-terminal GST; dsDNA, one strand shown. Put shortly: (§1)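 Human transcription factors carrying a GST fusion were produced in yeast, bound to glutathione beads, tagged with DNA barcodes and pooled together with a tag-only sample. Each pool was held with 200 nmole of a random double-stranded 16-mer DNA library in Tris/NaCl/DTT/glycerol buffer for 30 min at room temperature, then washed, crosslinked in 0.1% formaldehyde, proximity-ligated with BsaI/T4 ligase (1 h, 37 °C), PCR-amplified and sequenced on an Illumina NextSeq500. Binding signal is the read frequency of each hexamer for a given factor divided by its frequency in the tag-only sample.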

For another test, the target named is ETV5 (Homo sapiens, UniProt P41161 1-510). Particulars: protein: recombinant; tags: N-terminal GST; dsDNA, one strand shown. An outline of the steps: as §1
Chain of ETV5 (P41161 whole entry): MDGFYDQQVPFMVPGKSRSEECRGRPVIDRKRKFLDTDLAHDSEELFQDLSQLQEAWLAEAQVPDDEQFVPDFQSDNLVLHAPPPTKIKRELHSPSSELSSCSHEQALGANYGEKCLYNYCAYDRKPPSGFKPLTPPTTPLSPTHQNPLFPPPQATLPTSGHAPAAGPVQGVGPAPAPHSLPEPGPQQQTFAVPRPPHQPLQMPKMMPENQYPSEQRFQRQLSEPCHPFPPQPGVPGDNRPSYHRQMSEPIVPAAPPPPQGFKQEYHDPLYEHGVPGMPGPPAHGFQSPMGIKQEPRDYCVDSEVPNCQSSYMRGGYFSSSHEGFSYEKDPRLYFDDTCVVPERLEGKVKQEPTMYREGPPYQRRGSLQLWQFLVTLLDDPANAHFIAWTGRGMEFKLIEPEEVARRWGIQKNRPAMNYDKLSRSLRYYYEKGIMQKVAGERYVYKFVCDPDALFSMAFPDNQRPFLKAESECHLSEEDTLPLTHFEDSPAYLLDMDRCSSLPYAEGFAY
Another test addresses HSF1 (Homo sapiens, UniProt Q00613 1-529). The following applies: protein: recombinant; tags: N-terminal GST; chain copies: 3; dsDNA, one strand shown. An outline of the steps:
as §1

In the next test the target is T2, SPIC (Homo sapiens, UniProt Q8N5J4 1-248).
T2 sequence: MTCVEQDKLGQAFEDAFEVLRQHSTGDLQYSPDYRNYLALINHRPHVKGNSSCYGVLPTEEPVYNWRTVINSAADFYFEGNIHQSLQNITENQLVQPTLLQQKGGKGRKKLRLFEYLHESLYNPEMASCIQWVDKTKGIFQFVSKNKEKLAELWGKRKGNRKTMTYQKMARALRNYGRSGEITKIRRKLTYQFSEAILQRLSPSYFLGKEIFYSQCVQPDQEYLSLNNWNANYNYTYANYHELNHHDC
Particulars: protein: recombinant; tags: N-terminal GST; dsDNA, one strand shown. Put shortly:
as §1

The target in another test is ELF4 (Homo sapiens, UniProt Q99607 1-663). Particulars: protein: recombinant; tags: N-terminal GST; dsDNA, one strand shown. Put shortly:
as §1

In another test the target is T3, ELK4 (Homo sapiens, UniProt P28324-2 1-405).
T3 sequence: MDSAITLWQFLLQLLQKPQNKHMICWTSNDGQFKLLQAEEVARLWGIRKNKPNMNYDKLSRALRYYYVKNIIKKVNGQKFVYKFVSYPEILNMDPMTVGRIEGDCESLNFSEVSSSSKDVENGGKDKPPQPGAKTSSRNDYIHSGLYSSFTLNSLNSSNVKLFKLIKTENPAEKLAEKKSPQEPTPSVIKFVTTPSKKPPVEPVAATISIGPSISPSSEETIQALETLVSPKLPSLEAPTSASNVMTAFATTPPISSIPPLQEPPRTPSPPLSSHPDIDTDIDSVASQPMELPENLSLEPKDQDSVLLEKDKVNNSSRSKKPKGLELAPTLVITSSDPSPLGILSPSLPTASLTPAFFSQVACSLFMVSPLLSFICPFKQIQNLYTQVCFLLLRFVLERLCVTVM
Particulars: protein: recombinant; tags: N-terminal GST; dsDNA, one strand shown. Put shortly:
as §1

For another test, the target named is T4, ETV2 (Homo sapiens, UniProt O00321 1-342).
T4 sequence: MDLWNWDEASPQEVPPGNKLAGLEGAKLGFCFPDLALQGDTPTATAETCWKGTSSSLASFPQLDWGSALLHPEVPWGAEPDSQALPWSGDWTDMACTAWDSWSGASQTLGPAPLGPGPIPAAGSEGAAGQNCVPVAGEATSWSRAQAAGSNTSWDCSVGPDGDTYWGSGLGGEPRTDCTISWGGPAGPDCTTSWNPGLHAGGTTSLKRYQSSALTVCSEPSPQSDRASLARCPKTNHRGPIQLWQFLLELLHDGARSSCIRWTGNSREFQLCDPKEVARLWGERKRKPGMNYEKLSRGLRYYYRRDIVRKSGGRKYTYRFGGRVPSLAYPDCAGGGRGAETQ
Particulars: protein: recombinant; tags: N-terminal GST; dsDNA, one strand shown. Put shortly:
as §1

In a further test the target is T5, ELF3 (Homo sapiens, UniProt P78545 1-371).
T5 sequence: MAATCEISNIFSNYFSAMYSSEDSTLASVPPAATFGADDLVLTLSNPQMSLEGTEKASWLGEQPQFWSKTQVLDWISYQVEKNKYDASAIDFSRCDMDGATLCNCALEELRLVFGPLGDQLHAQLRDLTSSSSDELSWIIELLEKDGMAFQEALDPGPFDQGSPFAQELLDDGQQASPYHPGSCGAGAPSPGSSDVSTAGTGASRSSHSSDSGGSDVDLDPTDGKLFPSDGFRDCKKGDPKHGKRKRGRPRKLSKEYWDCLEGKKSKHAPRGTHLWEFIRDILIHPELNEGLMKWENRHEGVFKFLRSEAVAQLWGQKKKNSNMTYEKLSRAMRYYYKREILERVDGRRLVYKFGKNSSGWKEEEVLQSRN
Particulars: protein: recombinant; tags: N-terminal GST; dsDNA, one strand shown. An outline of the steps:
as §1

For a further test, the target named is CRX (Homo sapiens, UniProt O43186 1-299). The following applies: protein: recombinant; tags: N-terminal GST; dsDNA, one strand shown. Put shortly: as §1
Chain of CRX (O43186 whole entry): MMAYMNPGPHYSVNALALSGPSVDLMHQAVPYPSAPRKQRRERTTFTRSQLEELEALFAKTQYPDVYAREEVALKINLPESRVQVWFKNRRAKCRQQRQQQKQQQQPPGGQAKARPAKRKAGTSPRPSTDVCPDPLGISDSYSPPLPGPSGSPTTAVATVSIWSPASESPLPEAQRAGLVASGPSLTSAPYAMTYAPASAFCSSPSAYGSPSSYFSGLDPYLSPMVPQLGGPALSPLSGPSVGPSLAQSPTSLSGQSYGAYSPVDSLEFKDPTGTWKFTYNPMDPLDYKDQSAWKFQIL
Another test deals with ETV1 (Homo sapiens, UniProt P50549 1-477). The following applies: protein: recombinant; tags: N-terminal GST; dsDNA, one strand shown. An outline of the steps: as §1
Chain of ETV1 (P50549 whole entry): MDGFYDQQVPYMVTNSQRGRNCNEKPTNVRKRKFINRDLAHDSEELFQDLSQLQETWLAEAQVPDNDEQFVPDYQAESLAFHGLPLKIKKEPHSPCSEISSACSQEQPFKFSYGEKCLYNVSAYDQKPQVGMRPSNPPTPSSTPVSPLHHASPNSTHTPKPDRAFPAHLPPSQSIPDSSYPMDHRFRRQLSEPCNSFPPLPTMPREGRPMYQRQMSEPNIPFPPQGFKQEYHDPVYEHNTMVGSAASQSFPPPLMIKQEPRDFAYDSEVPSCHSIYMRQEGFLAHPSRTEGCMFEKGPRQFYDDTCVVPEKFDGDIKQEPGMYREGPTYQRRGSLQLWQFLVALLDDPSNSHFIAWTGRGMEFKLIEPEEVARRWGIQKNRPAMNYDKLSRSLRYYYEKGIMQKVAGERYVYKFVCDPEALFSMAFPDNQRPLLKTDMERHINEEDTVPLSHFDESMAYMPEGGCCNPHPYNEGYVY
In a further test the target is T6, ERF (Homo sapiens, UniProt P50548 1-548).
T6 sequence: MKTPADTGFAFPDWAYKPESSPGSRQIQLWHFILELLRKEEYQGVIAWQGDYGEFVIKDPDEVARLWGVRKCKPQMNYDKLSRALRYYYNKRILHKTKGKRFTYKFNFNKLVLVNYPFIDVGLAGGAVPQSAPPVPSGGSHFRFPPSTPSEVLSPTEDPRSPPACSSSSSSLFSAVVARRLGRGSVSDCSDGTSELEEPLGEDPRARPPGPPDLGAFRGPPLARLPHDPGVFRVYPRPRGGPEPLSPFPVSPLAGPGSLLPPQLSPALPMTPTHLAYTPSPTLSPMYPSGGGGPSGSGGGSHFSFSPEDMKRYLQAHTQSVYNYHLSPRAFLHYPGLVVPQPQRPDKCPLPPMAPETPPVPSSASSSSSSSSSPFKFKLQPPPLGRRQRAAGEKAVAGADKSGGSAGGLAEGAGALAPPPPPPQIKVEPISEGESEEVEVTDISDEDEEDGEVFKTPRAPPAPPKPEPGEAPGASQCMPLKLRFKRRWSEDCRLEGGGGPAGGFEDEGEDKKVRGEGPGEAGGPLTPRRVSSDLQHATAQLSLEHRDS
The following applies: protein: recombinant; tags: N-terminal GST; dsDNA, one strand shown. An outline of the steps:
as §1

In a further test the target is T7, ETV3L (Homo sapiens, UniProt Q6ZN32 1-361).
T7 sequence: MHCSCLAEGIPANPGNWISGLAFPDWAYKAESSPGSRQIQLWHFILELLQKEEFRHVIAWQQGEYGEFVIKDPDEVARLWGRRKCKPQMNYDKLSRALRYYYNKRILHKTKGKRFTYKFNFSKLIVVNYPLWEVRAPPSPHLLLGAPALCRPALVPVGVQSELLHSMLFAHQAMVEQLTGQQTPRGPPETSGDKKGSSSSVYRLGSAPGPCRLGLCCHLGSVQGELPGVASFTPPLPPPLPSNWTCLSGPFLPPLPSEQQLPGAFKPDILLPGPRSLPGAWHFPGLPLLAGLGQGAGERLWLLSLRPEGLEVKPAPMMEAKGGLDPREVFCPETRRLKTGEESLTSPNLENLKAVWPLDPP
Particulars: protein: recombinant; tags: N-terminal GST; dsDNA, one strand shown. Put shortly: as §1

The next test deals with T8, ETS2 (Homo sapiens, UniProt P15036 1-469).
T8 sequence: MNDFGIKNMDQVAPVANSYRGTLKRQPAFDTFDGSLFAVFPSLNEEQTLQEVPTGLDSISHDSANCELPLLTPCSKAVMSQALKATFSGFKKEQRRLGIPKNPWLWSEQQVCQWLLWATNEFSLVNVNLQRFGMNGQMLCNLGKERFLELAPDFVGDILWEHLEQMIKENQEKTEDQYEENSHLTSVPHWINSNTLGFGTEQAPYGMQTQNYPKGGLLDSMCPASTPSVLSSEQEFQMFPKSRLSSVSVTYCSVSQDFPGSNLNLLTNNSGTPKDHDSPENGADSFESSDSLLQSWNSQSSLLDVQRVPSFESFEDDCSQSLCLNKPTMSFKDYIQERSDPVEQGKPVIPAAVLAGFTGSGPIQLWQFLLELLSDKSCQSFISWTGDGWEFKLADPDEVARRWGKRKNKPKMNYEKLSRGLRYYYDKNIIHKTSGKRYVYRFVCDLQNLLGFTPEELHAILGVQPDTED
Particulars: protein: recombinant; tags: N-terminal GST; dsDNA, one strand shown. Put shortly: as §1

Another test concerns the target T9, SPDEF (Homo sapiens, UniProt O95238 1-335).
T9 sequence: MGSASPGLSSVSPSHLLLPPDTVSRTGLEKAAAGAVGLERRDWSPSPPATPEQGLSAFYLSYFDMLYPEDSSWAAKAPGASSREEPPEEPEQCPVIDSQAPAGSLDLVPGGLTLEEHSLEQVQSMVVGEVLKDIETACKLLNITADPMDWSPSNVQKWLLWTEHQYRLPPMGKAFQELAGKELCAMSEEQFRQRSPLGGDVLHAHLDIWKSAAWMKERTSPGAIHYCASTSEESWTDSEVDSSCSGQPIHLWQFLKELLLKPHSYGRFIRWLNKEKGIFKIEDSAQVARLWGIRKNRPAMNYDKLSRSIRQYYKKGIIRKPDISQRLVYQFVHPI
Particulars: protein: recombinant; tags: N-terminal GST; dsDNA, one strand shown. Put shortly:
as §1

The next test addresses T10, ETV7 (Homo sapiens, UniProt Q9Y603 1-341).
T10 sequence: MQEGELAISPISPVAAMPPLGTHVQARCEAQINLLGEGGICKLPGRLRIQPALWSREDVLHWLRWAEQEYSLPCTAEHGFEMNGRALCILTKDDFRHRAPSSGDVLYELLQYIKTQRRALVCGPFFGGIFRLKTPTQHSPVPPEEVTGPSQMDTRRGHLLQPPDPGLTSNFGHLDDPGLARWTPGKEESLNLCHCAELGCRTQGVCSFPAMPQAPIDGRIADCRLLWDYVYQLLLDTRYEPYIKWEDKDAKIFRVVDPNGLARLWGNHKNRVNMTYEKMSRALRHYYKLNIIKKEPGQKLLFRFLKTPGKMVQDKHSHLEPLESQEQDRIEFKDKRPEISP
Particulars: protein: recombinant; tags: N-terminal GST; dsDNA, one strand shown. Put shortly:
as §1

For the next test, the target named is T11, ELF5 (Homo sapiens, UniProt Q9UKW6-2 1-255).
T11 sequence: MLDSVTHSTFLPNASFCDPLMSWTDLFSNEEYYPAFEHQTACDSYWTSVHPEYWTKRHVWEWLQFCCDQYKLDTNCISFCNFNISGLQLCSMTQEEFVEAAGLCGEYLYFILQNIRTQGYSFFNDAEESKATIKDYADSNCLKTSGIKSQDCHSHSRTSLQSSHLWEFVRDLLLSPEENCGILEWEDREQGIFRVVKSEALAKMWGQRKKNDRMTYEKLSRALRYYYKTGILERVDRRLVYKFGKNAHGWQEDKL
The following applies: protein: recombinant; tags: N-terminal GST; dsDNA, one strand shown. Put shortly: as §1

Another test concerns the target T12, ETV3 (Homo sapiens, UniProt P41162-2 1-143).
T12 sequence: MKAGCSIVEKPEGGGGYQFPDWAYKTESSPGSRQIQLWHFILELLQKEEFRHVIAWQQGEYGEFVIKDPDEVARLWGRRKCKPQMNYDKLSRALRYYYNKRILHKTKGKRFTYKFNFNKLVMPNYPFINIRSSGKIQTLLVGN
Particulars: protein: recombinant; tags: N-terminal GST; dsDNA, one strand shown. An outline of the steps:
as §1

The target in another test is ETV6 (Homo sapiens, UniProt P41212 1-452). The following applies: protein: recombinant; tags: N-terminal GST; dsDNA, one strand shown. An outline of the steps: as §1
Chain of ETV6 (P41212 whole entry): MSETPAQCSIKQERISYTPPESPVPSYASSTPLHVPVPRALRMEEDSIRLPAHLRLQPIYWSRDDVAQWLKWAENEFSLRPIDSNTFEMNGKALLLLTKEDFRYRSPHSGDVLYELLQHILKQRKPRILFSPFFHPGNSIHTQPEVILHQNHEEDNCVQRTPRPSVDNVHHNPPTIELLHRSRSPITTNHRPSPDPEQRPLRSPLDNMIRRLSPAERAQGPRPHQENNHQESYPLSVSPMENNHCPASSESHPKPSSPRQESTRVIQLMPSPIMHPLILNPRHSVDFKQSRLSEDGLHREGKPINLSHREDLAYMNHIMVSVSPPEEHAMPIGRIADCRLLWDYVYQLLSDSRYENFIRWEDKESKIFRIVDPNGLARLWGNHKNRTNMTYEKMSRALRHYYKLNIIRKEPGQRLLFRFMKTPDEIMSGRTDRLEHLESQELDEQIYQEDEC

Chain of ELF4 (Q99607 whole entry): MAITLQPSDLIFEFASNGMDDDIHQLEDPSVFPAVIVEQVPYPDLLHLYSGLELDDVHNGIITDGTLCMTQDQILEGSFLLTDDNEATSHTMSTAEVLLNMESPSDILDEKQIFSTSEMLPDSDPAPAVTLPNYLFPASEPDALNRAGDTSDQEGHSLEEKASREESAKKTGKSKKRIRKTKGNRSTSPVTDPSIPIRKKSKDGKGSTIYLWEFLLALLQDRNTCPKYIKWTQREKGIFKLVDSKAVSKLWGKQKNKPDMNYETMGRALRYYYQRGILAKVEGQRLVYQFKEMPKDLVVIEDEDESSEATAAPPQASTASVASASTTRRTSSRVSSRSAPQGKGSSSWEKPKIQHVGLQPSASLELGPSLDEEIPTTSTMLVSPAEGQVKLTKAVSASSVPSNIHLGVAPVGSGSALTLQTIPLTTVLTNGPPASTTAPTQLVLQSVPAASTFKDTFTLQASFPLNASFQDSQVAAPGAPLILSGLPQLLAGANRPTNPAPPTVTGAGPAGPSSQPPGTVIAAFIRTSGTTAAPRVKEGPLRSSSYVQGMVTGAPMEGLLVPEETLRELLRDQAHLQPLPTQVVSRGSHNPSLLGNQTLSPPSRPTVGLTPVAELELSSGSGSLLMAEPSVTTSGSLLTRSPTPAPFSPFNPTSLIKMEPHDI
Chain of HSF1 (Q00613 whole entry): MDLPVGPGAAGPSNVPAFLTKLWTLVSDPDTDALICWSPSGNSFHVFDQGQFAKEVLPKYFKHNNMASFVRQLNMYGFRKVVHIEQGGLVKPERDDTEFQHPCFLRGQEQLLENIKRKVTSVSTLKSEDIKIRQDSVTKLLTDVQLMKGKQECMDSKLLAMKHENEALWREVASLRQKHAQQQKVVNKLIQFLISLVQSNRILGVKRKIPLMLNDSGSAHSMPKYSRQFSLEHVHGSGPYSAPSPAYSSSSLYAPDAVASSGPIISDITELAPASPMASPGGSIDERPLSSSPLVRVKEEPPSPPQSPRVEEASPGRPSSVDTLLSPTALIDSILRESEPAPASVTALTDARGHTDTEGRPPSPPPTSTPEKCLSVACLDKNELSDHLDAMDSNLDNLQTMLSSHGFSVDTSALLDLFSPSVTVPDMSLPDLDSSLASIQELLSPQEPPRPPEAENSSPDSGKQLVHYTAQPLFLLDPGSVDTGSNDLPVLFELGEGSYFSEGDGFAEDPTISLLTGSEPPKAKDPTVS

With CTGATA, the binding signal was 1.14 fold enrichment (6-mer frequency, TF over GST control) with FEV; 1.18 fold enrichment (6-mer frequency, TF over GST control) with ETV5; 1.18 fold enrichment (6-mer frequency, TF over GST control) with HSF1; 1.11 fold enrichment (6-mer frequency, TF over GST control) in the test with SPIC; 1.19 fold enrichment (6-mer frequency, TF over GST control) with ELF4; 1.35 fold enrichment (6-mer frequency, TF over GST control) with ELK4. Besides, the binding signal with ETV2 was 1.15 fold enrichment (6-mer frequency, TF over GST control); in the test with ELF3 it was 1.13 fold enrichment (6-mer frequency, TF over GST control); in the test with CRX it was 1.26 fold enrichment (6-mer frequency, TF over GST control); in the test with ETV1, 1.13 fold enrichment (6-mer frequency, TF over GST control); with ERF, 1.16 fold enrichment (6-mer frequency, TF over GST control); with ETV3L, 1.21 fold enrichment (6-mer frequency, TF over GST control). The binding signal with ETS2 was 1.17 fold enrichment (6-mer frequency, TF over GST control); with SPDEF, 1.15 fold enrichment (6-mer frequency, TF over GST control); with ETV7 it was 1.08 fold enrichment (6-mer frequency, TF over GST control); with ELF5, 1.2 fold enrichment (6-mer frequency, TF over GST control); in the test with ETV3, 1.26 fold enrichment (6-mer frequency, TF over GST control); with ETV6, 1.06 fold enrichment (6-mer frequency, TF over GST control).
